From PubChem
Compounds with a hit are over-represented: about 2.1% of the library has one in this group of screens.
p53 reactivation: qHTS assay for re-activators of p53 using a Luc reporter | H1299 p53-A138V BP100-luciferase reporter, luminescence, 24 h | Potency, µM (series often up to 92.2 µM), inactives show at the top dose activity change, positive = activation, usual class: activators | 320,000 compounds, 0.063% hits | AID 504706, 2011; note: potency is the fitted concentration of half-maximal effect; % of control where 0% means no effect; nearly all actives have a fitted effect of over 45% in size
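H1299 (p53-null), stable ts p53-A138V + BP100-Luc; 1000 cells/well, Opti-MEM/10% FBS; cpd 4 pt, 1:5; 24 h, 37 deg C, 5% CO2; detection reagent 10 min RT; luminescence.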
B2AR arrestin: qHTS assay of beta-arrestin-biased ligands of beta2-adrenergic receptor; Beta-2 adrenergic receptor (Homo sapiens), P07550; beta-arrestin recruitment to beta2AR, cell-based reporter; Potency, µM (highest dose often 46.1 µM), for the others: at the highest dose activation, actives largely listed as activators; 330,000 compounds, 0.02% hits;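 note: potency is the fitted concentration of half-maximal effect; 0% = DMSO controls and full agonism = EC100 isoproterenol or metaproterenol; nearly all actives have a fitted effect of over 65% in size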
Giardia kill: Small Molecules that selectively kill Giardia lamblia: qHTS; Giardia lamblia trophozoite viability; activity change, % at 7.66 µM, hits read low; 340,000 compounds, 0.15% hits; in the data active = activity change below about -80%; inconclusive = between about -30% and that limit;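 note: parasites exposed to compound for two days anaerobically before the ATP read; % is set by controls: 0 for no effect and ±100 for the full control effect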
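Media and compound were dispensed first, then trophozoites at 100 cells/well; plates sat 48 hrs at 37 deg C without oxygen before ATP luminescence reagent was added and read after 15-30 min at room temperature.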
uPA surface inh: qHTS for Inhibitors of Cell Surface uPA Generation | cell surface uPA generation assay, qHTS | Potency, µM (titrated, usually from 38.3 µM), without a hit: top-dose activity change, negative = inhibition, actives largely listed as inhibitors | 330,000 compounds, 0.31% hits | AID 540303, 2011; active = well fitted inhibition curve with a large enough effect; inconclusive = small, poorly fitted or top-dose-only effect; inactive = no such curve, though single readings can be large or run the other way; tested in mouse RAW 264.7 cells; note: potency is the fitted concentration of half-maximal effect; % is set by controls: 0 for no effect and ±100 for the full control effect; nearly all actives have a fitted effect of over 55% in size
Mito fusion yeast: qHTS Assay for Small Molecule Inhibitors of Mitochondrial Division or Activators of Mitochondrial Fusion. S. cerevisiae fusion-defective mutant growth rescue, CellTiterGlo 48 h. Potency, µM (highest dose often 46.1 µM), for the others: top-dose growth rescue (activation), actives largely listed as activators. 320,000 compounds, 0.23% hits. AID 485298, 2010; note: potency is the fitted concentration of half-maximal effect; % of control where 0% means no effect; nearly all actives have a fitted effect of over 45% in size
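Temperature-sensitive fusion-defective S. cerevisiae (e.g. fzo1-1, mgm1-5) were grown with compound in YPEG medium (3% ethanol, 3% glycerol) for 48 hours at 37C. Growth rescue was measured as viability by CellTiterGlo luminescence after 10 minutes at ambient.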
ClpP mod: qHTS Assay for Activators of ClpP; Potency, µM (series often up to 57.5 µM), for the others: top-dose activity change, negative = active; AID 651965, 2013; 340,000 compounds, 1.9% hits; purified B. subtilis ClpP, FRET peptide cleavage, 20 min; active = well fitted falling curve with a large enough effect; inconclusive = small, poorly fitted or top-dose-only effect; inactive = no such curve, though single readings can be large or run the other way; note: potency is the fitted concentration of half-maximal effect; the source files actives as falling curves though it sought activators and does not explain the sign; nearly all actives have a fitted effect of over 65% in size
Target sequence (P80244 whole entry, looked up): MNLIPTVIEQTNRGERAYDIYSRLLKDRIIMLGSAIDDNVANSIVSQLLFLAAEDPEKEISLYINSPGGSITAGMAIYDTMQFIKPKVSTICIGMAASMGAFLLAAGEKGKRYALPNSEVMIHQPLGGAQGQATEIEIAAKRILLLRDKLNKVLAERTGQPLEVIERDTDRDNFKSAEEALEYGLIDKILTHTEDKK
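Buffer: 100 mM Tris/HCl pH8, 100 mM KCl, 0.05% low protease BSA, 2.5% glycerol, 0.01% Tween-20. ClpP 10 microg/mL final; 20 min RT; delta FRET normalized to ADEP and DMSO controls.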
* = called active by the depositor; ? = inconclusive; nt = no result shown. Unless noted, calls come from the whole dose curve; as a rule, active = well fitted curve in the direction sought with a large enough effect; inconclusive = small, poorly fitted or top-dose-only effect, or another doubt; inactive = no such curve, though single readings can be large; an effect the other way counts as inactive or inconclusive.

SMILES | p53 reactivation | B2AR arrestin | Giardia kill | uPA surface inh | Mito fusion yeast | ClpP mod
Cn1c(CC(=O)Nc2ccccc2)cc2ccccc21 | nt | 0% | -17 | 4.5µM* | -1% | -4%
CC(C)Oc1ncnc2c1[nH]c1ccccc12 | 7% | -1% | -11 | ? | -8% | 4%
CC(C(=O)NC1CCCC1)N(C(=O)Cn1nnc(-c2ccc(F)cc2)n1)c1ccccc1F (configuration not stated) | -9% | -1% | -2 | -5% | 7.1µM* | nt
CN1C2CCC1CC(NS(=O)(=O)c1cc(Cl)c(Cl)cc1Cl)C2 (configuration not stated) | ? | 0% | 22 | 13% | -3% | 35µM*
Cc1ccc(C=Nc2ccccc2C(=O)Nc2ccccc2)cc1 | 1% | 0% | ? | -2% | -4% | 28µM*
O=C(Nc1nc(-c2ccc(Br)cc2)ns1)c1ccccc1F | nt | nt | nt | nt | nt | -8%
CC(=O)Nc1nc2n(n1)C(c1ccc(Cl)cc1)C=C(C)N2 (configuration not stated) | -7% | 0% | 14 | 0% | 1% | 3.2µM*
CCOC(=O)c1c(/C=N/Nc2ccccc2)c2sc(C)cc2n1C | nt | 0% | nt | nt | 8% | nt
CCCCN(CC)CCCn1cnc2c([nH]c3ccc(Cl)cc32)c1=O | nt | nt | nt | nt | nt | -14%
Cc1ccc(NC(=O)C2CCCN2S(=O)(=O)c2cccc3cccnc23)cc1C (configuration not stated) | nt | nt | nt | nt | nt | -3%
CCn1c(=O)c2sccc2n2c(CCCC(=O)N3CCN(c4ccc(F)cc4)CC3)nnc12 | nt | nt | nt | nt | nt | -10%
CCOC(=O)c1c(NC(=O)c2cc(Cl)ccc2Cl)sc2c1CCCC2 | nt | nt | nt | nt | nt | -1%
COc1ccc(-c2nc(CSCC(=O)NCCC(C)C)c(C)o2)cc1OC | nt | nt | nt | nt | nt | 28µM*
CCOCCCn1cnc2c3cc(F)ccc3n(C)c2c1=O | 4% | 0% | -20 | -7% | 8% | 4%
Cc1cccc(-c2nnc(C3CCN(S(=O)(=O)c4cccc(Cl)c4)CC3)o2)c1 | nt | nt | nt | nt | nt | -2%
CC(=O)c1ccc(C2CC34CNS(=O)(=O)C3CC2O4)cc1 (configuration not stated) | nt | nt | 3 | nt | nt | nt
Cc1cc(-c2ccc(C)c(S(=O)(=O)Nc3cccc(C)n3)c2)on1 | nt | nt | nt | nt | nt | 32µM*
CCn1cc(S(=O)(=O)c2ccc(OC)cc2)c(=O)c2cc(F)c(N3CCCCCC3)cc21 | nt | nt | nt | nt | nt | -14%
CCC(CO)Oc1cc(NCc2ccc(Cl)cc2Cl)c2ncn(C(C)C)c2c1 (configuration not stated) | -4% | 0% | 0 | 8.9µM* | nt | -5%
COC(=O)c1n[nH]n(-c2ccccc2)c1=O | nt | nt | nt | nt | nt | -1%
CCC(Oc1ccccc1)C(=O)Nc1ncc([N+](=O)[O-])s1 (configuration not stated) | 5% | -1% | -88* | -3% | 13% | 2%
CCn1c(SCC(N)=O)nnc1-c1ccc(S(=O)(=O)N2CCN(C)CC2)cc1 | 2% | 0% | 16 | nt | -7% | 32µM*
COC(=O)c1cc2sccc2n1CC(=O)Nc1ccc(C)cc1C | nt | nt | nt | nt | nt | -2%
CCOC(=O)C1CCN(C(=O)c2c(C)oc3c2C(=O)c2ccccc2C3=O)CC1 | -12% | 0% | ? | ? | 1% | -1%
